Laboratory results published in PubChem BioAssay (NCI).
About 83,000 compounds went through this panel and 20% of them were active in at least one assay; those are over-represented in the sample as a whole.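 Each cell line was grown in a 96-well plate and treated with one concentration of compound for 48 hours. Values below 10 were considered active.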 The source made the active and inactive calls.

test system: OVCAR-3 ovarian; assay: NCI-60 one-dose screen, 48 h (100 = growth as untreated, 0 = no growth, -100 = all killed); conditions: 10 µM

**Q.** With `O=C1/C(=C/c2ccc(O)cc2)Oc2ccc(Cl)cc21` as the compound, how does the growth read?
**A.** The growth was 92.9% (inactive).

**Q.** For `C#Cc1ccc(-n2c(/C=C/c3cc(OC)c(OC)c(OC)c3)nc3ncccc3c2=O)cc1`, which growth is on record?
**A.** The growth was 4.62% (active).

**Q.** Which growth does the source give for `COC(=O)[C@]12CC[C@@H](C)[C@H](C)[C@@H]1C1=CC[C@@H]3[C@@]4(C)C[C@@H](O)[C@H](O)[C@@](C)(CO)[C@@H]4[C@H](O)C[C@@]3(C)[C@]1(C)CC2` here?
**A.** Its growth is -64.9% (active).

**Q.** With `COc1ccc(-c2nc(SCC(=O)c3ccc(Br)cc3)[nH]c(=O)c2C#N)cc1` as the compound, how does the growth read?
**A.** The growth was 99.3% (inactive).

**Q.** With `COc1ccc(C2C=C(c3ccc(Cl)c(Cl)c3)N=C3SC(C)=CN32)cc1` (configuration not stated) as the compound, how does the growth read?
**A.** The growth was 95.5% (inactive).

**Q.** `CCOc1nc(-c2ccccc2)cc2c(O)c(C(=O)NC(C)C)[nH]c(=O)c12` was tested. Which growth did it give?
**A.** The growth was 100% (inactive).

**Q.** How did the growth turn out when `S=c1c2ncccc2c(-c2ccccn2)nn1Cc1ccccn1` was run?
**A.** Its growth is 115% (inactive).

**Q.** How did the growth turn out when `Nc1cc(O)cc(O)c1` was run?
**A.** Its growth is 108% (inactive).

**Q.** Which growth does the source give for `COc1c(-c2c3sc(=O)[nH]c3nc3c2c(=O)[nH]n3C(C)C)cc2c(c1OC)OCO2` here?
**A.** Its growth is 113% (inactive).

**Q.** `Cc1c(C(=O)N[C@H](CO)Cc2ccccc2)[nH]c2ccc(Cl)cc2c1=O` was tested. Which growth did it give?
**A.** The growth was 111% (inactive).

**Q.** With `COc1cc(Cn2c(-c3ccccc3)c(Cl)c3c2-c2oncc2CC3)cc(OC)c1` as the compound, how does the growth read?
**A.** The growth was 45.9% (inactive).

**Q.** Which growth does the source give for `C/C=C\COc1cc(C)c(Cl)cc1Cl` here?
**A.** The growth was 116% (inactive).

**Q.** For `CCOC(=O)CNC(=O)Nc1ccc(Oc2ccc(NC(=O)NCC(=O)OCC)cc2)cc1`, which growth is on record?
**A.** Its growth is 107% (inactive).

**Q.** `c1ccc(CNc2nc(Nc3ccc(-c4nc5ccccc5[nH]4)cc3)c3cn[nH]c3n2)cc1` was tested. Which growth did it give?
**A.** The growth was -38.1% (active).

**Q.** `c1ccc(COCC[P+](c2ccccc2)(c2ccccc2)c2ccccc2)cc1` was tested. Which growth did it give?
**A.** The growth was 3.01% (active).

**Q.** Which growth does the source give for `CCOC(=O)C1=C(Nc2ccc(OC)cc2)C(N)=NC1=N` here?
**A.** Its growth is 17% (inactive).

**Q.** How did the growth turn out when `CC(=O)n1nc(C(=O)OC(C)(C)C)c2cc(F)c(F)cc21` was run?
**A.** Its growth is 96.8% (inactive).

**Q.** `Cc1cc(Cl)ccc1Nc1nc(C(F)(F)F)ccc1C(=O)N/N=C/c1ccccc1Cl` was tested. Which growth did it give?
**A.** Its growth is 16.3% (inactive).

**Q.** `CN1/C(=C\C(I)C(I)C2=[N+](C)c3ccccc3C2(C)C)C(C)(C)c2ccccc21` (configuration not stated) was tested. Which growth did it give?
**A.** Its growth is 13.3% (inactive).

**Q.** Which growth does the source give for `N#C/C(=C/c1cc([N+](=O)[O-])ccc1Cl)C(N)=O` here?
**A.** Its growth is 104% (inactive).

**Q.** Which growth does the source give for `CCCCCCCCCCCC(=O)NCCCN(C)C` here?
**A.** The growth was 108% (inactive).

**Q.** `CCc1nn2c(-c3cc(OC)c(OC)c(OC)c3)c(-c3cc(OC)c(OC)c(OC)c3)nc2s1` was tested. Which growth did it give?
**A.** Its growth is 93.4% (inactive).

**Q.** Which growth does the source give for `CCN1CCN(c2nc(NNC(=O)c3cccc(OC)c3)nc(N3CCN(C(c4ccccc4)c4ccccc4)CC3)n2)CC1` here?
**A.** The growth was 72.6% (inactive).

**Q.** For `CCCCOCCOCCOCc1cc2c(cc1Br)OCO2`, which growth is on record?
**A.** Its growth is 111% (inactive).

**Q.** How did the growth turn out when `CCCCCCCCCCCCCC[n+]1ccccc1` was run?
**A.** Its growth is -51.2% (active).

**Q.** For `Cc1cc(C)c2nc(C)c(C)[n+]([O-])c2c1`, which growth is on record?
**A.** Its growth is 110% (inactive).

**Q.** `Clc1cc(Cl)c(OCCCCCCN2CCNCC2)c(Cl)c1` was tested. Which growth did it give?
**A.** Its growth is 45.7% (inactive).

**Q.** With `COc1ccc(NC(=O)c2sc3nc4c(cc3c2N)C(O)CCC4)cc1` (configuration not stated) as the compound, how does the growth read?
**A.** Its growth is 104% (inactive).

**Q.** With `Cc1cc(C(C)(C)CC(C)(C)C)ccc1OCCOCC[N+](C)(C)Cc1ccccc1` as the compound, how does the growth read?
**A.** The growth was 12.9% (inactive).

**Q.** With `COc1cc(C2C(C#N)=C(c3c[nH]c4ccccc34)Nc3nc(N)[nH]c(=O)c32)cc(OC)c1OC` (configuration not stated) as the compound, how does the growth read?
**A.** The growth was 21% (inactive).

**Q.** For `COc1ccc(-c2nc(-c3nc4ccc(C)cc4[nH]3)c3ccccn23)cc1`, which growth is on record?
**A.** Its growth is 72.6% (inactive).

**Q.** Which growth does the source give for `COCCOC(=O)NC(=O)Nc1ccc(/C(=N/O)c2ccc(Cl)cc2)cc1` here?
**A.** Its growth is 0.755% (active).

**Q.** For `CCN(CCCNC(=O)Cc1cc(=O)oc2cc(N(C)C)ccc12)CCNc1ccnc2cc(Cl)ccc12`, which growth is on record?
**A.** Its growth is 106% (inactive).

**Q.** For `CC(C)c1ncc(CO)n1Cc1c(Cl)cccc1Cl`, which growth is on record?
**A.** Its growth is 105% (inactive).

test system: HS 578T breast; assay: as above; conditions: 10 µM

**Q.** With `COc1cc(C(=O)n2nc(N)c3c(C)cc(C)nc32)cc(OC)c1OC` as the compound, how does the growth read?
**A.** The growth was 83.2% (inactive).

**Q.** Which growth does the source give for `C#Cc1ccc(-n2c(/C=C/c3cc(OC)c(OC)c(OC)c3)nc3ncccc3c2=O)cc1` here?
**A.** Its growth is 75.4% (inactive).

**Q.** Which growth does the source give for `COC(=O)[C@]12CC[C@@H](C)[C@H](C)[C@@H]1C1=CC[C@@H]3[C@@]4(C)C[C@@H](O)[C@H](O)[C@@](C)(CO)[C@@H]4[C@H](O)C[C@@]3(C)[C@]1(C)CC2` here?
**A.** The growth was -13% (active).

**Q.** Which growth does the source give for `Oc1ccccc1-c1nnc(Cn2c(Cc3cccc4ccccc34)nc3ccccc32)o1` here?
**A.** The growth was 99.5% (inactive).

**Q.** `COc1ccc(-c2nc(SCC(=O)c3ccc(Br)cc3)[nH]c(=O)c2C#N)cc1` was tested. Which growth did it give?
**A.** The growth was 96.4% (inactive).

**Q.** With `COc1ccc(C2C=C(c3ccc(Cl)c(Cl)c3)N=C3SC(C)=CN32)cc1` (configuration not stated) as the compound, how does the growth read?
**A.** Its growth is 105% (inactive).

**Q.** With `CCOc1nc(-c2ccccc2)cc2c(O)c(C(=O)NC(C)C)[nH]c(=O)c12` as the compound, how does the growth read?
**A.** The growth was 82.5% (inactive).

**Q.** With `COc1c(-c2c3sc(=O)[nH]c3nc3c2c(=O)[nH]n3C(C)C)cc2c(c1OC)OCO2` as the compound, how does the growth read?
**A.** The growth was 99.2% (inactive).

**Q.** Which growth does the source give for `Cc1c(C(=O)N[C@H](CO)Cc2ccccc2)[nH]c2ccc(Cl)cc2c1=O` here?
**A.** The growth was 102% (inactive).

**Q.** `COc1cc(Cn2c(-c3ccccc3)c(Cl)c3c2-c2oncc2CC3)cc(OC)c1` was tested. Which growth did it give?
**A.** The growth was 52.8% (inactive).

**Q.** For `C/C=C\COc1cc(C)c(Cl)cc1Cl`, which growth is on record?
**A.** Its growth is 121% (inactive).

**Q.** For `CCOC(=O)CNC(=O)Nc1ccc(Oc2ccc(NC(=O)NCC(=O)OCC)cc2)cc1`, which growth is on record?
**A.** Its growth is 101% (inactive).

**Q.** For `c1ccc(CNc2nc(Nc3ccc(-c4nc5ccccc5[nH]4)cc3)c3cn[nH]c3n2)cc1`, which growth is on record?
**A.** Its growth is -6.55% (active).

**Q.** Which growth does the source give for `c1ccc(COCC[P+](c2ccccc2)(c2ccccc2)c2ccccc2)cc1` here?
**A.** The growth was 32.9% (inactive).

**Q.** `CCOC(=O)C1=C(Nc2ccc(OC)cc2)C(N)=NC1=N` was tested. Which growth did it give?
**A.** Its growth is 48.5% (inactive).

**Q.** For `NC(=O)C1CCCN(Cc2c[nH]c3ccccc23)C1` (configuration not stated), which growth is on record?
**A.** The growth was 96.6% (inactive).

**Q.** Which growth does the source give for `CC(=O)n1nc(C(=O)OC(C)(C)C)c2cc(F)c(F)cc21` here?
**A.** Its growth is 106% (inactive).

**Q.** `Cc1cc(Cl)ccc1Nc1nc(C(F)(F)F)ccc1C(=O)N/N=C/c1ccccc1Cl` was tested. Which growth did it give?
**A.** The growth was 17.4% (inactive).

**Q.** `CN1/C(=C\C(I)C(I)C2=[N+](C)c3ccccc3C2(C)C)C(C)(C)c2ccccc21` (configuration not stated) was tested. Which growth did it give?
**A.** The growth was 42.8% (inactive).

**Q.** For `N#C/C(=C/c1cc([N+](=O)[O-])ccc1Cl)C(N)=O`, which growth is on record?
**A.** Its growth is 113% (inactive).

**Q.** Which growth does the source give for `CCc1nn2c(-c3cc(OC)c(OC)c(OC)c3)c(-c3cc(OC)c(OC)c(OC)c3)nc2s1` here?
**A.** Its growth is 37.1% (inactive).

**Q.** How did the growth turn out when `CCN1CCN(c2nc(NNC(=O)c3cccc(OC)c3)nc(N3CCN(C(c4ccccc4)c4ccccc4)CC3)n2)CC1` was run?
**A.** Its growth is 64.3% (inactive).

**Q.** Which growth does the source give for `CCCCOCCOCCOCc1cc2c(cc1Br)OCO2` here?
**A.** The growth was 108% (inactive).

**Q.** With `Cc1cc(C)c2nc(C)c(C)[n+]([O-])c2c1` as the compound, how does the growth read?
**A.** Its growth is 112% (inactive).

**Q.** With `Clc1cc(Cl)c(OCCCCCCN2CCNCC2)c(Cl)c1` as the compound, how does the growth read?
**A.** Its growth is 55.3% (inactive).

**Q.** `COc1ccc(NC(=O)c2sc3nc4c(cc3c2N)C(O)CCC4)cc1` (configuration not stated) was tested. Which growth did it give?
**A.** The growth was 112% (inactive).

**Q.** `Cc1cc(C(C)(C)CC(C)(C)C)ccc1OCCOCC[N+](C)(C)Cc1ccccc1` was tested. Which growth did it give?
**A.** Its growth is -9.66% (active).

**Q.** How did the growth turn out when `CCCCCC(=O)N1c2ccccc2NC2=C(C(=O)CC(c3ccc(OC)c(OC)c3)C2)C1c1ccc(C(F)(F)F)cc1` (configuration not stated) was run?
**A.** Its growth is 78.7% (inactive).

**Q.** How did the growth turn out when `COc1cc(C2C(C#N)=C(c3c[nH]c4ccccc34)Nc3nc(N)[nH]c(=O)c32)cc(OC)c1OC` (configuration not stated) was run?
**A.** The growth was 96% (inactive).

**Q.** For `COc1ccc(-c2nc(-c3nc4ccc(C)cc4[nH]3)c3ccccn23)cc1`, which growth is on record?
**A.** The growth was 74.7% (inactive).

**Q.** `COCCOC(=O)NC(=O)Nc1ccc(/C(=N/O)c2ccc(Cl)cc2)cc1` was tested. Which growth did it give?
**A.** Its growth is 34.4% (inactive).

**Q.** With `CCN(CCCNC(=O)Cc1cc(=O)oc2cc(N(C)C)ccc12)CCNc1ccnc2cc(Cl)ccc12` as the compound, how does the growth read?
**A.** Its growth is 98.3% (inactive).

**Q.** With `CC(C)c1ncc(CO)n1Cc1c(Cl)cccc1Cl` as the compound, how does the growth read?
**A.** The growth was 104% (inactive).
